PMP22 txn: modulators of PMP22 gene transcription in S16 Schwann cells. S16 Pmp22-F2sN Schwann cells, FLuc/NLuc coincidence luminescence, 24 h. Potency, µM (top dose mostly 57.5 µM), without a hit: at the highest dose activity change, negative = inhibition, hits mostly inhibitors. 2% of 43,000 active; active = clear falling dose curves in both reporters; inconclusive = both reporters move, but less clearly or upward; inactive = either reporter flat; the % is the NLuc reporter signal; note: potency is the fitted concentration of half-maximal effect; % is set by controls: 0 for no effect and ±100 for the full control effect
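S16(c9) Schwann cells with FLuc/NLuc coincidence reporter in the Pmp22 3' UTR; compounds pin-transferred, 24 h at 37C. Dual-luciferase read: FLuc first, then NLuc after Stop&Glo, each 10 min at room temperature.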
SKOV3 invasion: inhibitors of ovarian cancer cell adhesion and invasion in omental model. SKOV3ip1-GFP adhesion/invasion on 3D omental model, fluorescence. Potency, µM (highest dose often 45.8 µM), for inactives: at the highest dose activity change, negative = inhibition, hits mostly inhibitors. 0.1% of 46,000 active. AID 1963576;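 note: potency is the fitted concentration of half-maximal effect; plate controls were DMSO wells for no effect and tomatine positive control wells for full effect; nearly all actives have a fitted effect of over 65% in size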
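A 3D layer of primary human omental fibroblasts, mesothelial cells, fibronectin and collagen I, grown 48 hr, received SKOV3ip1-GFP cells in serum-free medium plus compounds at 0.36-46 umol/L. After 2 hr RT and 16 hr 37 C, fixed adherent GFP cells were counted; normalized to DMSO and tomatine.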
S16 viability: toxic to S16 Pmp22-F2sN Schwann cells. Potency, µM (doses to about 57.5 µM), without a hit: at the highest dose activity change, negative = cytotoxicity, hits mostly cytotoxic. 0.48% of 43,000 active. S16 Pmp22-F2sN Schwann cells viability, CellTiter-Glo, 24 h; note: potency is the fitted concentration of half-maximal effect; % is set by controls: 0 for no effect and ±100 for the full control effect; nearly all actives have a fitted effect of over 65% in size
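CellTiter-Glo counter-screen, qHTS, 1536-well. Cells: S16(c9) Pmp22-F2sN, 500-1,000/well in DMEM + 10% FBS. Cpd 23 nL pin transfer, 24 h, 37C/5% CO2. Read: luminescence, CCD imager.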
p53null 32C kill: selectivity test: cytotoxicity in p53 null cells, permissive temperature; H1299-neo p53 null cells, ATP luminescence, 24 h, 32C; Potency, µM (doses to about 46.1 µM), inactives show top-dose activity change, negative = cytotoxicity, hits mostly cytotoxic; 0.62% of 55,000 active;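 note: potency is the fitted concentration of half-maximal effect; 0% = DMSO only and -100% = full killing by 100 µM tamoxifen; nearly all actives have a fitted effect of over 55% in size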
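AC50 values derive from Hill modelling of qHTS concentration-response data (up to 46 uM) in H1299-neo cells. Cells were treated 24 h at 32C following overnight attachment at 37C; viability was read as cellular ATP.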
pS6 MEF inh: mTORC1 pathway inhibition measured by phospho-rpS6. Tsc2-/- p53-/- MEF, phospho-rpS6 immunofluorescence/PI, 24 h. 0.78% of 44,000 active. Potency, µM (highest dose often 38.3 µM), without a hit: at the top dose activity change, negative = inhibition, hits mostly inhibitors;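 note: potency is the fitted concentration of half-maximal effect; plate controls were DMSO for no effect and rapamycin for full effect; nearly all actives have a fitted effect of over 50% in size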
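Readout is phospho-S6 Alexa 488 signal normalized to PI per well, reported as % active cells with thresholds set from rapamycin (7.5 nM) and DMSO controls. Cells: Tsc2-/-, p53-/- MEFs, 24 hrs compound at 37 C; PI cell number serves as viability.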
p53null 39C tox: p53 null cell cytotoxicity, nonpermissive temperature. H1299 p53-null (neo) cells, 39C, ATPlite viability, 24 h. Potency, µM (titrated, usually from 46.1 µM), for inactives: top-dose activity, negative = cell killing, usual class: cytotoxic. 0.97% of 55,000 active. AID 904;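 note: potency is the fitted concentration of half-maximal effect; 0% = DMSO only and -100% = full killing by 100 µM tamoxifen; nearly all actives have a fitted effect of over 50% in size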
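Temperature-shift cytotoxicity format: compound titrations on p53-null or A138V-expressing H1299 cells held 24 hr at 39C, cell ATP then measured, AC50 from Hill model.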
NLuc sat counter: NanoLuc enzyme inhibition artifact for PMP22 screen; shares compounds with PMP22 txn; Secreted NLuc enzyme (filtered S16 cell medium), Nano-Glo luminescence; Potency, µM (series often up to 57.5 µM), for the others: at the top dose activity change, negative = inhibition, actives largely listed as inhibitors; 4% of 690 active; AID 1508638; note: potency is the fitted concentration of half-maximal effect; % is set by controls: 0 for no effect and ±100 for the full control effect
NLuc Km counter: inhibits NanoLuc under Km conditions, PMP22 counter-screen | shares compounds with PMP22 txn | secreted NLuc enzyme, coelenterazine luminescence, Km conditions | Potency, µM (doses to about 57.5 µM), without a hit: at the highest dose activity change, negative = inhibition, usual class: inhibitors | 5% of 690 active | AID 1508639; note: potency is the fitted concentration of half-maximal effect; % is set by controls: 0 for no effect and ±100 for the full control effect
FLuc ctr PMP22: inhibits firefly luciferase, PMP22 counter-screen; shares compounds with PMP22 txn; purified P. pyralis FLuc, luminescence, 10 min; Potency, µM (top dose mostly 57.5 µM), for the others: at the top dose activity, negative = inhibition, hits mostly inhibitors; 690 tested, under 10 active; AID 1508640; note: % of control where 0% means no effect
Target sequence (P08659 whole entry, looked up): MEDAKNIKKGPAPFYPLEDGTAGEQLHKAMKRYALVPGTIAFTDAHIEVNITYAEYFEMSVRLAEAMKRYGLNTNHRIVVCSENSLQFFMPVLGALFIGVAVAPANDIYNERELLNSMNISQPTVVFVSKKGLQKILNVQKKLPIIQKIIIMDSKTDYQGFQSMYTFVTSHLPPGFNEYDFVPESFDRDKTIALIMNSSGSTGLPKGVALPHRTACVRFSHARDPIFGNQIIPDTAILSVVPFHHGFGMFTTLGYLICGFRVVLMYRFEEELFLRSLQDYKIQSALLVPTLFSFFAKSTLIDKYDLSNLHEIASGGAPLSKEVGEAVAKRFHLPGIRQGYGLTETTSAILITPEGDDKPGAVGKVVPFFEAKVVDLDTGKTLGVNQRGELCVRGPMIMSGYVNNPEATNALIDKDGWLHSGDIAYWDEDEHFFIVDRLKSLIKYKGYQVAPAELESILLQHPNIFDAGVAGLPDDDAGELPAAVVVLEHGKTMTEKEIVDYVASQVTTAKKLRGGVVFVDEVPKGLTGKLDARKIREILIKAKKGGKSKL
S16 viab conf: confirmation of cytotoxicity in S16 Pmp22-F2sN Schwann cells (luciferase reporters placed in the Pmp22 gene). AID 1508641. shares compounds with PMP22 txn. S16 Schwann cells viability, CellTiter-Glo ATP luminescence, 24 h. 7% of 690 active. Potency, µM (titrated, usually from 57.5 µM), for the others: at the highest dose activity change, negative = viability loss, hits mostly cytotoxic; note: potency is the fitted concentration of half-maximal effect; % is set by controls: 0 for no effect and ±100 for the full control effect
PMP22 txn cnf: confirmation of modulators of PMP22 gene transcription in S16 cells; shares compounds with PMP22 txn; S16 Schwann cells Pmp22-F2sN, dual luciferase, 24 h; Potency, µM (doses to about 57.5 µM), without a hit: at the highest dose activity change, negative = inhibition, hits mostly inhibitors; 22% of 690 active; active = clear falling dose curves in both reporters; inconclusive = both reporters move, but less clearly or upward; inactive = either reporter flat; the % is the FLuc reporter signal; note: potency is the fitted concentration of half-maximal effect
Numbers without * were called inactive. Most compounds without a hit are left out; they make up all but 3% or so of the library. Unless noted, calls come from the whole dose curve; as a rule, active = well fitted curve in the direction sought with a large enough effect; inconclusive = small, poorly fitted or top-dose-only effect, or another doubt; inactive = no such curve, though single readings can be large; an effect the other way counts as inactive or inconclusive.

How did CCOc1ccc(OCC)c(NC(=O)c2nnn(CC(=O)Nc3cc(Cl)ccc3OC)c2N)c1 do in these assays?
PMP22 txn: 11µM*; SKOV3 invasion: inconclusive; S16 viability: 14%; p53null 32C kill: -16%; pS6 MEF inh: -17%; p53null 39C tox: -7%; NLuc sat counter: -4%; NLuc Km counter: 7%; FLuc ctr PMP22: 7%; S16 viab conf: inconclusive; PMP22 txn cnf: 14µM*

What do the screens show for `COc1ccc(NC(=O)Cn2c(=O)cc(C)c3c(C)nn(C)c32)cc1`?
PMP22 txn: 16µM*; SKOV3 invasion: inactive; S16 viability: 1%; p53null 32C kill: 12%; pS6 MEF inh: -14%; p53null 39C tox: -17%; NLuc sat counter: -4%; NLuc Km counter: -3%; FLuc ctr PMP22: 3%; S16 viab conf: -3%; PMP22 txn cnf: -14%

What do the screens show for `C[C@]12CC[C@@H]3c4ccc(O)cc4CC[C@H]3[C@H]1CC[C@H]2O`?
SKOV3 invasion: -9%

Results for COc1cccc(-c2cc(C(=O)Nc3cc(OC)c(OC)c(OC)c3)on2)c1 ?
PMP22 txn: 3.9µM*; SKOV3 invasion: inconclusive; S16 viability: inconclusive; p53null 32C kill: 2%; pS6 MEF inh: -1%; p53null 39C tox: -8%; NLuc sat counter: inconclusive; NLuc Km counter: 11µM*; FLuc ctr PMP22: -13%; S16 viab conf: -6%; PMP22 txn cnf: 18µM*

How did NC(=O)Nc1cc(-c2ccc(CN3CCOCC3)cc2)sc1C(N)=O do in these assays?
SKOV3 invasion: 8%

What do the screens show for `CC(C)NC(=O)Cn1c(=O)nc(-c2ccccc2F)c2cc(Cl)ccc21`?
PMP22 txn: -6%; SKOV3 invasion: -8%; S16 viability: 4%; p53null 32C kill: -10%; pS6 MEF inh: 0%; p53null 39C tox: -19%

What do the screens show for `CC(=O)c1ccc(S(=O)(=O)Nc2ccc(-c3ccc(N4CCCCCC4)nn3)cc2)cc1`?
SKOV3 invasion: 3%; p53null 32C kill: -22%; pS6 MEF inh: 4%; p53null 39C tox: inconclusive

How did Cc1cccc(N=C/C(C(=O)C(F)(F)F)=C(\O)c2ccco2)c1 do in these assays?
p53null 32C kill: 6%

How did CCOC(=O)c1c(C)oc2ccc(N(C(=O)Oc3ccccc3)S(=O)(=O)c3ccc(CC)cc3)cc12 do in these assays?
PMP22 txn: inconclusive; SKOV3 invasion: -5%; S16 viability: -2%; p53null 32C kill: 39%; pS6 MEF inh: -4%; p53null 39C tox: 53%

What do the screens show for `Cc1ccc(NS(=O)(=O)c2ccc3[nH]c4c(c3c2)CCCC4)cc1N(C)C`?
PMP22 txn: 17µM*; SKOV3 invasion: -20%; S16 viability: inconclusive; p53null 32C kill: 17%; pS6 MEF inh: -17%; p53null 39C tox: -16%; NLuc sat counter: 2%; NLuc Km counter: -20%; FLuc ctr PMP22: 1%; S16 viab conf: 7%; PMP22 txn cnf: inconclusive

What do the screens show for `O=C(Nc1nc2cccc(-c3ccc(CN4CCS(=O)(=O)CC4)cc3)n2n1)C1CC1`?
SKOV3 invasion: 15%

Results for C=C(C)[C@@H]1CC[C@]2(C)CC[C@]3(C)[C@H](CC[C@@H]4[C@@]5(C)CC[C@H](O)C(C)(C)[C@H]5CC[C@]43C)[C@@H]12 ?
SKOV3 invasion: -3%

Results for CCCSc1ncc(Cl)c(C(=O)Nc2sc3c(c2C(=O)NCC)CCCC3)n1 ?
PMP22 txn: 5.1µM*; SKOV3 invasion: -14%; S16 viability: 14%; p53null 32C kill: 1%; pS6 MEF inh: 2%; p53null 39C tox: 0%; NLuc sat counter: -13%; NLuc Km counter: -2%; FLuc ctr PMP22: 1%; S16 viab conf: -19%; PMP22 txn cnf: inconclusive

Results for CCCNC(=O)c1ccccc1NC(=O)c1nsc2ccccc12 ?
PMP22 txn: inconclusive; SKOV3 invasion: -3%; S16 viability: 9%; p53null 32C kill: -9%; pS6 MEF inh: inconclusive; p53null 39C tox: -11%

Results for Cn1cc(-c2[nH]c3cc(NC(=O)[C@H](N)C4CCCCC4)cc4c3c2C=NNC4=O)cn1 ?
SKOV3 invasion: 22%

Source: PubChem BioAssay
